Bioassay records as filed in PubChem.
SKKanGAS inh: S. pyogenes SKKanGAS growth inhibitors in kanamycin, primary screen, streptokinase expression inhibitor project, SKKanGAS strain, BacTiter-Glo luminescence. 6 h. 300,000 compounds, 1.3% hits. inhibition, % at 7.5 µM;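 active means mean replicate score, as percent of positive control median, at least 50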;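 further: strain carries kanamycin resistance gene driven by streptokinase promoter and grows in 40 µg/ml kanamycin; loss of luminescence reflects streptokinase promoter inhibition or plain growth inhibition; 0% = median of DMSO wells and 100% = positive control at its reference dose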
NALP1 inh: NALP1 inflammasome inhibitors in reconstituted yeast, colorimetric, S. cerevisiae, triplicate retest; inhibition, % at 10 µM; S. cerevisiae NALP1/ASC/caspase-1 growth, X-gal OD620, 72 h; 280,000 compounds, 0.61% hits; AID 2071, 2009; in the data active means inhibition mostly above about 24%, no sharp cut-off; inactive means mostly below about 32%
TIM10 inh: growth inhibitors of isogenic TIM10 control yeast, primary screen, counter-screen for tim10-1 yeast inhibitor project, luminescence, uHTS. S. cerevisiae TIM10 strain growth, BacTiter-Glo luminescence, 24 h. inhibition, % at 10 µM. 330,000 compounds, 1.4% hits. AID 463195, 2010;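 active means inhibition of 40% or more at the single tested concentration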;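 further: wild-type TIM10 isogenic control strain grown at permissive 25 °C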
NLRP3 yeast inh: NALP3 inflammasome inhibitors in reconstituted yeast, primary screen, luminescence, uHTS; 330,000 compounds, 0.39% hits; Yeast reconstituted NLRP3/ASC/caspase-1, beta-gal luminescence, 24 h; inhibition, % at 10 µM;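 active means inhibition of 50% or more; inactive means inhibition below 50%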;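 further: plate controls were induced DMSO wells for no effect and uninduced yeast grown without galactose for full effect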
tim10-1 inh: growth inhibitors of tim10-1 mutant yeast, primary screen, luminescence, uHTS. AID 463190, 2010. S. cerevisiae tim10-1 ts strain growth, BacTiter-Glo, 24 h. inhibition, % at 20 µM. 330,000 compounds, 2.2% hits;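 active means inhibition of at least 40%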;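 further: mutant grown at 25 °C; 0% = DMSO wells with yeast and 100% = wells holding no yeast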
tim23-1 inh: growth inhibitors of tim23-1 mutant yeast, primary screen, luminescence, uHTS | S. cerevisiae tim23-1 growth, BacTiter-Glo luminescence, 24 h | inhibition, % at 20 µM | 330,000 compounds, 1.3% hits;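 active means growth inhibition of the mutant yeast at or above 50%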;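 further: temperature-sensitive mutant grown at 25 °C; plate controls were DMSO-treated mutant yeast for no effect and medium wells lacking yeast for full effect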
tim10-1 confirm: growth inhibitors of tim10-1 mutant yeast, confirmation, single concentration, luminescence, S. cerevisiae | shares compounds with tim10-1 inh | S. cerevisiae tim10-1 ts strain growth, BacTiter-Glo, 24 h | inhibition, % at 20 µM | 7,400 compounds, 56% hits | AID 463213, 2010;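 active means inhibition of yeast growth at or above a set limit in either of two repeat tests at 20 µM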;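 further: tim10-1 mutant grown at permissive 25 °C to find synthetic lethal compounds; 0% = DMSO yeast wells and 100% = medium wells without yeast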
The depositor's hits bear a star. The list is not random: actives were taken first. Their share in the collection is about 4.9%.

For CCCCn1c(O)c(C(CC)=Nc2ccc(OC)cc2OC)c(=O)[nH]c1=O the results were SKKanGAS inh 10, NALP1 inh 8, TIM10 inh 21, NLRP3 yeast inh 5, tim10-1 inh 41*, tim23-1 inh 35 and tim10-1 confirm 16.
`CCOP(=S)(OCC)Oc1cc(C)oc(=O)c1` gave SKKanGAS inh 6, NALP1 inh 12, TIM10 inh 6, NLRP3 yeast inh 8, tim10-1 inh 7 and tim23-1 inh -10.
O=C1CC(N2CC=C(c3ccc(F)cc3)CC2)C(=O)N1c1ccc(F)cc1 (configuration not stated) was read as SKKanGAS inh -1, NALP1 inh -4, TIM10 inh 20, NLRP3 yeast inh 11, tim10-1 inh 43*, tim23-1 inh 40 and tim10-1 confirm 26.
Screening N#Cc1cc2c(nc1SCC(=O)Nc1cc(Cl)ccc1Cl)C1CCN2CC1 returned SKKanGAS inh 8, NALP1 inh 18, TIM10 inh 11, NLRP3 yeast inh 19, tim10-1 inh 40*, tim23-1 inh 21 and tim10-1 confirm 23.
For COCCn1c(-c2ccccc2)cc(C(=O)O)c1C the results were SKKanGAS inh -3, TIM10 inh 11, NLRP3 yeast inh 2, tim10-1 inh 4 and tim23-1 inh 10.
For CCCNC(=O)c1c(N)n(CC2CCCO2)c2nc3ccccc3nc12 (configuration not stated) the results were SKKanGAS inh 5, NALP1 inh 1, TIM10 inh 26, NLRP3 yeast inh 8, tim10-1 inh 45*, tim23-1 inh 31 and tim10-1 confirm 14.
`O=C1/C(=C\c2cc3c(cc2Br)OCO3)N2CCC1CC2` gave SKKanGAS inh -8, NALP1 inh 36, TIM10 inh 28, NLRP3 yeast inh -3, tim10-1 inh 53*, tim23-1 inh 48 and tim10-1 confirm 38*.
Screening COc1cccc(CC(=O)N2CCN(Cc3cccc(Cl)c3)CC2)c1 returned SKKanGAS inh -3, NALP1 inh -17, TIM10 inh 18, NLRP3 yeast inh 14, tim10-1 inh 29 and tim23-1 inh 35.
Cc1cccnc1-n1c(CN2C(=O)c3ccccc3C2=O)nc2ccccc2c1=O was read as SKKanGAS inh 1, NALP1 inh 16, TIM10 inh 20, NLRP3 yeast inh -17, tim10-1 inh 51*, tim23-1 inh 32 and tim10-1 confirm 30*.
Screening O=C(CCN1CCOCC1)NCC(=O)Nc1ccc(Br)cc1C(=O)c1ccccc1 returned SKKanGAS inh -3, NALP1 inh 19, TIM10 inh 9, NLRP3 yeast inh 4, tim10-1 inh -4 and tim23-1 inh 18.
Screening CCCCn1c(N)c(C(=O)NCc2cccs2)c2nc3ccccc3nc21 returned SKKanGAS inh 38, NALP1 inh 7, TIM10 inh 25, NLRP3 yeast inh 17, tim10-1 inh 41*, tim23-1 inh 36 and tim10-1 confirm 24.
Screening CN1C(=O)c2ccccc2Sc2ccc(C(=O)N3CCC4(CC3)OCCO4)cc21 returned SKKanGAS inh -1, NALP1 inh 7, TIM10 inh 28, NLRP3 yeast inh 14, tim10-1 inh 2 and tim23-1 inh 29.
C=CCn1c(O)c(C(C)=NCCN2CCN(C(=S)NC)CC2)c(=O)[nH]c1=O was read as SKKanGAS inh 6, TIM10 inh 7, NLRP3 yeast inh 4, tim10-1 inh 12 and tim23-1 inh -1.
For CC(C(=O)Nc1ccc(Br)cc1C(=O)c1ccccc1)N1CCOCC1 (configuration not stated) the results were SKKanGAS inh 13, NALP1 inh -15, TIM10 inh 27, NLRP3 yeast inh 15, tim10-1 inh 41*, tim23-1 inh 13 and tim10-1 confirm 25.
Screening COc1ccccc1N1C(=O)NC(=O)/C(=C\c2cnn(-c3ccccc3)c2)C1=O returned SKKanGAS inh -1, NALP1 inh -6, TIM10 inh 2, NLRP3 yeast inh 5, tim10-1 inh 5 and tim23-1 inh 6.
Screening Cc1ncc(CN2CCCC(C(=O)c3ccc(C(C)(C)C)cc3)C2)s1 (configuration not stated) returned SKKanGAS inh 2, NALP1 inh 14, TIM10 inh 8, NLRP3 yeast inh 29, tim10-1 inh -16 and tim23-1 inh -15.
NC(=O)c1ccc(OCCC(O)N2CC=C(c3ccc(F)cc3)CC2)cc1 (configuration not stated) was read as TIM10 inh -12, NLRP3 yeast inh 15, tim10-1 inh -20 and tim23-1 inh -49.
For COC(=O)C1=C(c2ccc(S(C)(=O)=O)cc2)C[C@@H]2CC[C@H]1N2C(=O)NCCO the results were SKKanGAS inh 0, TIM10 inh 11, NLRP3 yeast inh 1, tim10-1 inh 5 and tim23-1 inh 6.
COc1ccc(CC2(CCc3ccncc3)C(=O)NC(=O)NC2=O)cc1OC was read as SKKanGAS inh -4, NALP1 inh -7, TIM10 inh -2, NLRP3 yeast inh 22, tim10-1 inh 13 and tim23-1 inh 5.
For CCN(CC)c1ccc(/C=C/[N+](=O)[O-])cc1 the results were SKKanGAS inh -3, NALP1 inh -12, TIM10 inh 4, NLRP3 yeast inh 11, tim10-1 inh -7 and tim23-1 inh 44.
`COc1cccc(C2CCN(CC(=O)Nc3cc(Cl)ccc3OC)CC2O)c1` (configuration not stated) gave SKKanGAS inh 19, NALP1 inh 11, TIM10 inh 2, NLRP3 yeast inh 25, tim10-1 inh 41*, tim23-1 inh 25 and tim10-1 confirm 4.
`CCn1c(O)c(/C(C)=N/N2CCCCC2c2cccnc2)c(=O)[nH]c1=S` (configuration not stated) gave SKKanGAS inh 0, NALP1 inh 20, TIM10 inh 26, NLRP3 yeast inh -4, tim10-1 inh 48*, tim23-1 inh 24 and tim10-1 confirm 21.
CCOCCN1CCN(c2nnc3n2-c2ccc(Cl)cc2C(c2ccccc2Cl)=NC3)CC1 was read as SKKanGAS inh -1, NALP1 inh 49, TIM10 inh 3, NLRP3 yeast inh 9, tim10-1 inh 13 and tim23-1 inh 2.
For Cc1ccc(/C=C2/Sc3ccc(C(=O)N4CCC5(CC4)OCCO5)cc3NC2=O)cc1 the results were SKKanGAS inh 53*, NALP1 inh 14, TIM10 inh 23, NLRP3 yeast inh 0, tim10-1 inh 47*, tim23-1 inh 40 and tim10-1 confirm 20.
